Results: PubChem BioAssay AID1347426 (Functional Genomics Laboratory (NCATS/FGL), 2020)
The whole screen tested about 31,000 sequences, of which about 1,400 (4.5%) were called active. The sample as a whole holds a higher share of actives than the screen did. Unmarked numbers belong to inactive results.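 The calls were made as follows: active = median seed-adjusted z-score above 1 or below -1; inactive = the rest.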

Assay: Novel Modifiers of Survival Motor Neuron (SMN) Protein: Gene Identification via Genome-wide siRNA Screen
Details: HEK293T SMN2-luciferase reporter, siRNA knockdown, 72 h; actives lie on both sides
Source text: Spinal muscular atrophy (SMA) is the most common neuromuscular autosomal recessive disorder and one of the leading genetic causes of infant death. SMA results from mutations inducing loss of function or deletion in the survival of motor neuron-1 gene (SMN1), leading to deficiency of the survival motor neuron (SMN) protein. Although a second nearly identical gene, SMN2, is retained in humans, its expression primarily produces an aberrantly spliced isoform that is largely unstable and quickly degraded. We performed a genome-wide RNAi screen using a cell-based reporter assay to identify genes and pathways that modulate SMN protein stability. The screen identified over 200 genes that led to the greatest increase or decrease in luciferase expression.
Using HEK293T cells stably expressing a luciferase reporter that combines the promoter and splicing based cassettes in tandem with the major portion of the native SMN2 cDNA with luciferase, we performed a genome-wide RNAi screen to identify modulators of SMN protein levels. Luciferase is expressed when full-length SMN protein is generated with luminescence signal proportional to SMN protein levels. Our luciferase-based reporter assay was used to screen Ambion Silencer Select Human Druggable Genome siRNA library (10418 genes, 3 unique siRNAs per gene) using lipid-based reverse transfection.
Briefly, 1 pmol of each siRNA was spotted to a well of a 384-well plate (Corning, Corning, NY) and 20 microL of serum-free DMEM containing […] of Lipofectamine RNAiMax (Life Technologies, Carlsbad, CA) was then added to each well. Transfected cells were maintained at 37 degrees C in 5% CO2 for 72 hours, 20 microL of ONE-Glo Reagent (Promega) was added to wells for luciferase quantification. Raw luminescence reads were normalized to Ambion(R) Silencer(R) Negative Control #2 siRNA, then log10 transformed. A robust statistical measure of median absolute deviation (MAD) to standardize siRNA activities from each screen. Common Seed Analysis was used to help prioritize clean hits as opposed to those appearing to arise from seed based off-target effects. Candidate modulators were defined as the genes having a MAD score greater than 1.0 or less than -1.0.

Q: For AGUUUAAUCGGAAAGCCUUTT against NANS, which median seed-adjusted z-score is on record?
A: -1.54 (active)

Q: For AAAUCGCGACGACUAAAUATT against CCBE1, which median seed-adjusted z-score is on record?
A: 0.964

Q: For GGAUAAUCGACACUCUGGATT against MATN3, which median seed-adjusted z-score is on record?
A: 0.0972

Q: Which median seed-adjusted z-score does the source give for GCAUAAUAAGGGUAGGGAUTT against DDX53 here?
A: -0.136

Q: For CCUGGAUACCCUAAGCAAATT against PSMD2, which median seed-adjusted z-score is on record?
A: -1.44 (active)

Q: For GCAAGACAAGUGUCGGGAATT against HSPA6, which median seed-adjusted z-score is on record?
A: 0.364

Q: Which median seed-adjusted z-score does the source give for CGUGCUUUGAGUACCCGAATT against TAT here?
A: 0.257

Q: For GCCUAAAUCCCAAAUCGAATT against CXCL11, which median seed-adjusted z-score is on record?
A: -0.135

Q: With GCAGAAAACUCACCCGAGATT against PCDHB7 as the sequence, how does the median seed-adjusted z-score read?
A: 0.365

Q: Which median seed-adjusted z-score does the source give for GGUGGUCUCUUUAUAAUGATT against PHAX here?
A: -0.0716

Q: For UGGAAUAAGUGGGCUCUGATT against ADM, which median seed-adjusted z-score is on record?
A: 0.65

Q: For GGAGUUCGAUGAGACAACATT against FABP3, which median seed-adjusted z-score is on record?
A: -0.0786

Q: For GAGCCUGACUCAGUCUUUATT against AQP9, which median seed-adjusted z-score is on record?
A: -0.192

Q: For GCAAUAUGUUUAUCCAUAATT against CSE1L, which median seed-adjusted z-score is on record?
A: 0.425

Q: Which median seed-adjusted z-score does the source give for GACCAAGCGCAAAACCAAATT against HOMEZ here?
A: -0.0614

Q: With GCAGCUGUAUAAGUUACUATT against NFKB1 as the sequence, how does the median seed-adjusted z-score read?
A: 0.31

Q: For GUAUGGACACCAUUAGUAATT against DTX3L, which median seed-adjusted z-score is on record?
A: 0.0785

Q: With CCAUUUCCAGAGGCCCAGATT against SLC22A12 as the sequence, how does the median seed-adjusted z-score read?
A: -0.148

Q: Which median seed-adjusted z-score does the source give for GGAUGAUAUUAACAGGUCATT against USP8 here?
A: 0.743

Q: With CCCACCAUGUUACAAGACATT against POLR2G as the sequence, how does the median seed-adjusted z-score read?
A: -4.19 (active)

Q: For CCCUAUCAGUCCAAUGGAATT against PRDM4, which median seed-adjusted z-score is on record?
A: 0.0804

Q: With CCUACUAUGUGAGCAAUGATT against EEF1G as the sequence, how does the median seed-adjusted z-score read?
A: -0.206

Q: With GAAGCUUGAUCUAAUUAUATT against ZNF182 as the sequence, how does the median seed-adjusted z-score read?
A: 0

Q: For UGGUCGUUAUGGUCCUAUATT against FUSIP1, which median seed-adjusted z-score is on record?
A: 0.865

Q: With GAUUGGUGGUUGGAACAUUTT against ECE2 as the sequence, how does the median seed-adjusted z-score read?
A: 0.794

Q: Which median seed-adjusted z-score does the source give for ACUUCAAGCUCCUAAGCCATT against HBA1 here?
A: -1.03 (active)

Q: For GGAUAUCAAUCGAGUACAATT against PIK3R3, which median seed-adjusted z-score is on record?
A: -1.88 (active)

Q: With CCAGCUCCUUUAUCAAGCATT against RAD51 as the sequence, how does the median seed-adjusted z-score read?
A: 0.594

Q: For CGAAGGAUAUCUAUCAUCATT against NXF1, which median seed-adjusted z-score is on record?
A: -4.46 (active)

Q: Which median seed-adjusted z-score does the source give for GGAGCUGAAUGAGCUGACATT against OSBPL7 here?
A: 0

Q: With AUCAAGUCUUCUUACAAGATT against VDAC2 as the sequence, how does the median seed-adjusted z-score read?
A: 0.648

Q: With GGCAUACAGUUCCGAGAAATT against AGL as the sequence, how does the median seed-adjusted z-score read?
A: -0.385

Q: Which median seed-adjusted z-score does the source give for GGUAUGGAUUGAUGCCGCATT against SLC6A2 here?
A: 0

Q: For GGGUGGACGUGGAUACUUATT against NFE2L1, which median seed-adjusted z-score is on record?
A: 0.689

Q: For GAGUGAUCAGAGACCGAAATT against IARS, which median seed-adjusted z-score is on record?
A: -0.198

Q: With CCACCCUAGUUAGACAUCATT against ZNF419 as the sequence, how does the median seed-adjusted z-score read?
A: 0.0405

Q: For CAAUCACUCAGGAACAAAUTT against CHMP6, which median seed-adjusted z-score is on record?
A: -1.81 (active)

Q: Which median seed-adjusted z-score does the source give for GAACUGCAAAGACCUGUUUTT against SSU72 here?
A: -1.64 (active)

Q: Which median seed-adjusted z-score does the source give for GAAUCAAGACAAACCCGAATT against TTN here?
A: 0.872

Q: For GCAAGGAUAUGUACCAGAUTT against AGXT, which median seed-adjusted z-score is on record?
A: 0.017

Q: Which median seed-adjusted z-score does the source give for GCACUUCUCUUAAGGACGATT against UNC13B here?
A: -0.0216

Q: Which median seed-adjusted z-score does the source give for GGUCAUACACGGGAUCUCUTT against SLC30A2 here?
A: -0.402

Q: For GUCACGUACUCGCUGCUGATT against SMAD6, which median seed-adjusted z-score is on record?
A: -0.167

Q: With GUUCCAUCUUGAUCGAGUATT against RASSF9 as the sequence, how does the median seed-adjusted z-score read?
A: 0.314

Q: For CAAUGUCCAGGGUAUCAUUTT against HAO2, which median seed-adjusted z-score is on record?
A: 0.039

Q: For GGAAGACUCAUUGAACAUATT against CASP1, which median seed-adjusted z-score is on record?
A: -0.331

Q: For CAGUGACCUGCUUCCCUCATT against PROP1, which median seed-adjusted z-score is on record?
A: 0.303

Q: Which median seed-adjusted z-score does the source give for GGUGAUCACCAAGAUCAAATT against ADCY3 here?
A: -0.294

Q: Which median seed-adjusted z-score does the source give for GCAACUUCUUAAGACUAAATT against DBR1 here?
A: 0.438

Q: Which median seed-adjusted z-score does the source give for AGCUCUUAUUAGCUGCAUATT against MS4A7 here?
A: 0.0794

Q: With GAAAGCAACUGACACUCUUTT against ATP2C2 as the sequence, how does the median seed-adjusted z-score read?
A: -0.302

Q: With CUAGUUUAAUAAAGAUUCATT against APOE as the sequence, how does the median seed-adjusted z-score read?
A: 0.0321

Q: With CAACCCAGCCCAUCCCAAATT against PDK2 as the sequence, how does the median seed-adjusted z-score read?
A: -0.481

Q: With GGACUACAAAGUCGACCAATT against NDUFB10 as the sequence, how does the median seed-adjusted z-score read?
A: -0.39

Q: With CGACACCAGGAGUACCUCUTT against IKBKE as the sequence, how does the median seed-adjusted z-score read?
A: 0.122

Q: Which median seed-adjusted z-score does the source give for CCAUAGCCCAAAUCAAGGATT against SIK2 here?
A: 0.055

Q: Which median seed-adjusted z-score does the source give for GCGACUGUCUCGACAGAUATT against HTT here?
A: -0.234

Q: Which median seed-adjusted z-score does the source give for CGAUGUAUGACGAGGAAAATT against BTNL3 here?
A: 0

Q: Which median seed-adjusted z-score does the source give for CAGUGAAGCUAUCAAGUUATT against PSMA8 here?
A: 0.407

Q: Which median seed-adjusted z-score does the source give for GUACGAGACCUGUUCCAGATT against UCK2 here?
A: -1.51 (active)

Q: Which median seed-adjusted z-score does the source give for AGAUGAAACUUCUACUGAATT against POLR2H here?
A: -2.74 (active)

Q: Which median seed-adjusted z-score does the source give for AGUUAUUGCUACUUCAGAATT against CX3CR1 here?
A: -0.292

Q: For GGAAAUUGACUUUCUAAAATT against KRT84, which median seed-adjusted z-score is on record?
A: -0.645

Q: With GGAUUUCUCAUGGAAGUUUTT against CUTC as the sequence, how does the median seed-adjusted z-score read?
A: -0.377

Q: With CGCACACGUAGAGACCUUATT against PNN as the sequence, how does the median seed-adjusted z-score read?
A: 1.29 (active)

Q: For GCAAGGAUCAGUUUCCGGATT against RHOC, which median seed-adjusted z-score is on record?
A: -0.579

Q: With GGAUCUAUCUUAACGACCATT against GAN as the sequence, how does the median seed-adjusted z-score read?
A: -1.07 (active)

Q: For CGGGAGUUUUUGGAACUGATT against MMS19L, which median seed-adjusted z-score is on record?
A: 0.898

Q: With AAUCAGAUCAAAAACAUAATT against TNFRSF10C as the sequence, how does the median seed-adjusted z-score read?
A: 0
